# High-throughput results from PubChem.
# G9a block: qHTS Assay for Inhibitors of Histone Lysine Methyltransferase G9a | G9a H3K9 monomethylation, AlphaScreen, 2 h | Histone-lysine N-methyltransferase EHMT2 (Homo sapiens), Q96KQ7 | AID 504332, 2011 | hit rate 8.8% among 350,000 | Potency, µM (series often up to 102 µM), inactives show top-dose activity, negative = inhibition, usual class: inhibitors; also: % is scaled to controls: 0 for no effect and ±100 for the full control effect; nearly all actives have a fitted effect of over 75% in size
#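 G9a (20 nM) preincubated 15 min RT with compounds, then 500 nM biotinylated H3K9 peptide and 20 uM SAM added; 2 h RT reaction. Monomethyl-H3K9 product detected by AlphaScreen with anti-H3K9me1 antibody, streptavidin donor and anti-rabbit IgG acceptor beads.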
# HP1b binding inh: HTS for Inhibitors of HP1-beta Chromodomain Interactions with Methylated Histone Tails. Chromobox protein homolog 1 (Homo sapiens), P83916. AlphaScreen HP1-beta / biotin-H3K9me3 peptide binding. Potency, µM (doses to about 114 µM), inactives show at the top dose activity change, negative = inhibition, most hits filed as inhibitors. hit rate 0.56% among 390,000; also: nearly all actives have a fitted effect of over 70% in size
#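 AlphaScreen: HP1-beta (50 nM) preformed 30 min with biotin-H3(1-18)K9me3 peptide (50 nM) in PBS pH 7.4, 0.01% Tween-20. Compound added for 30 min at RT, then streptavidin donor/nickel chelate acceptor beads (10 ug/mL) for 30 min.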
# L3MBTL1 inh: qHTS Assay for the Inhibitors of L3MBTL1. AlphaScreen L3MBTL1–H3K9me1 peptide binding. Lethal(3)malignant brain tumor-like protein 1 (Homo sapiens), Q9Y468. hit rate 0.66% among 230,000. Potency, µM (doses to about 57.1 µM), inactives show at the top dose activity, negative = inhibition, actives largely listed as inhibitors; also: % is scaled to controls: 0 for no effect and ±100 for the full control effect; nearly all actives have a fitted effect of over 60% in size
# Target sequence (Q9Y468 whole entry, looked up): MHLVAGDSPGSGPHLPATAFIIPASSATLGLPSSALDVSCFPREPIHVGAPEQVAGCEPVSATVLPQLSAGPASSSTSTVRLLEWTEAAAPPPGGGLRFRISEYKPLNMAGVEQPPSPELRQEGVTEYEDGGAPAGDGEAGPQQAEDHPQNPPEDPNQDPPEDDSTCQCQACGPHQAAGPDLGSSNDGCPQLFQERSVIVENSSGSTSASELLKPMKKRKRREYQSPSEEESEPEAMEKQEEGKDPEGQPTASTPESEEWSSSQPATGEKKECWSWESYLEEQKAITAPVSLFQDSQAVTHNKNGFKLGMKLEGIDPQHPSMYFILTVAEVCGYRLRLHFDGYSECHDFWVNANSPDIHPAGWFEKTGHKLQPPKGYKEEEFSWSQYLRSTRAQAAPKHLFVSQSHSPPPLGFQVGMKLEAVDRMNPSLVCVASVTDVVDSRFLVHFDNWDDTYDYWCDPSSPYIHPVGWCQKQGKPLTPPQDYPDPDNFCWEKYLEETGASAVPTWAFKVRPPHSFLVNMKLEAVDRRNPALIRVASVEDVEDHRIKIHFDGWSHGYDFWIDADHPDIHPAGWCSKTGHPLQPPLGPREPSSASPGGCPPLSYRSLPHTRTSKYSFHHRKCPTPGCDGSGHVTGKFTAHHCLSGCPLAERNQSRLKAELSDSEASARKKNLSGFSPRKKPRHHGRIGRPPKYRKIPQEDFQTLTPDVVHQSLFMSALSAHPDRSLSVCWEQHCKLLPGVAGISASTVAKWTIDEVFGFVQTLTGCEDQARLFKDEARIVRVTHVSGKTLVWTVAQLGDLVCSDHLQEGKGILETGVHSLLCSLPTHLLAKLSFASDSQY
#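 AlphaScreen assay: L3MBTL1 (50 nM final) was preincubated 30 min at room temperature with biotinylated H3(1-15)K9me1 peptide (75 nM final), then 30 min with library compounds; streptavidin donor and nickel chelate acceptor beads (10 ug/mL final) added, 30 min dark.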
# BAZ2B inh: qHTS Assay for Inhibitors of BAZ2B | hit rate 4.4% among 360,000 | AID 504333, 2011 | Potency, µM (titrated, usually from 114 µM), for the others: at the highest dose activity change, negative = inhibition, most hits filed as inhibitors | Bromodomain adjacent to zinc finger domain protein 2B (Homo sapiens), Q9UIF8 | AlphaScreen BAZ2B-H3K14Ac peptide displacement; also: % is scaled to controls: 0 for no effect and ±100 for the full control effect; nearly all actives have a fitted effect of over 60% in size
#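 AlphaScreen displacement of biotin-H3(5-23)K14Ac peptide (50 nM final) from BAZ2B (50 nM final) in PBS pH 7.4, 0.01% Tween-20; complex preformed 30 min RT, then compounds (top 110 uM) 30 min RT, beads 20 min dark.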
# JMJD2A Tudor inh: qHTS Assay for Inhibitors of JMJD2A-Tudor Domain; AlphaScreen JMJD2A-Tudor / H3K4me3 peptide binding; Potency, µM (highest dose often 114 µM), for inactives: top-dose activity change, negative = inhibition, hits mostly inhibitors; hit rate 4.4% among 390,000; AID 504339, 2011; also: % is scaled to controls: 0 for no effect and ±100 for the full control effect; nearly all actives have a fitted effect of over 50% in size
# GLS inhibitor: qHTS for Inhibitors of Glutaminase (GLS); Glutaminase kidney isoform, mitochondrial (Homo sapiens), O94925; GLS enzymatic activity, qHTS titration; Potency, µM (highest dose often 45.5 µM), without a hit: at the highest dose activity change, negative = inhibition, most hits filed as inhibitors; hit rate 0.21% among 410,000; also: % is scaled to controls: 0 for no effect and ±100 for the full control effect
#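 Human kidney-isoform GLS in 45 mM KH2PO4 pH 8.2, 0.02% Tween-20, with compound, started with 1mM L-Glutamine (added stock). Glutamate oxidase/HRP/Amplex red coupled fluorescence read at start and after 30 min at RT.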
# * marks the source's active call; other numbers are inactive results; ? = inconclusive; . = not tested or not shown; [ ] = another dose, or the depositor's remark. Shown are actives, neighbours in structure and some others; about 10% of the full set was active somewhere. Calls follow the shape of the dose curve; as a rule, active = well fitted curve in the direction sought with a large enough effect; inconclusive = small, poorly fitted or top-dose-only effect, or another doubt; inactive = no such curve, though single readings can be large; an effect the other way counts as inactive or inconclusive. Potency is read from the fitted curve at half-maximal effect.
SMILES,G9a block,HP1b binding inh,L3MBTL1 inh,BAZ2B inh,JMJD2A Tudor inh,GLS inhibitor
COc1ccc(-c2noc(CCC(=O)NCc3ccc(OC)cc3OC)n2)cc1,-30%[59 µM],23%,.,-2%,-8%,-13%
Clc1cccc(-c2ccc(CNCCSc3nnnn3-c3ccccc3)o2)c1,?,49%,.,?,27%,2%
COc1cc(NC(=O)c2cccc(Cl)c2Cl)ccc1NC(=O)c1cc2ccccc2o1,4%[59 µM],38%,.,-29%,-17%,-4%
CC(C)(C)OC(=O)CC(=O)NNC(=O)c1nc2ccccc2[nH]1,.,.,.,.,-32%,.
CCN(CC)c1ccc(NC(=O)CCS(=O)(=O)c2cccc3nsnc23)c(C)c1,40µM*,?,-7%,?,56µM*,-16%
Cc1ccc(NC(=O)NCCOCCn2c(=O)oc3ccccc32)c(C)c1,-1%[59 µM],11%,.,0%,-15%,1%
Cc1nc(CC(=O)Nc2ccc(C(N)=O)cc2)cs1,-3%[59 µM],25%,.,-5%,-16%,1%
Cc1cc(C(=O)COC(=O)c2ccc(Br)o2)c(C)n1Cc1ccco1,?,.,-23%,?,.,.
O=C(O)CCN1C(=O)/C(=C\c2cccc(OCC(=O)Nc3ccc(Cl)cc3)c2)SC1=S,?,45µM*,-26%,45µM*,-25%[11.4 µM],18%
Cc1ccnc2nc(C(=O)Nc3nnc(-c4ccc(Cl)cc4)o3)nn12,?,29%,.,?,18µM*,33%
Cc1cccc(C)c1NC(=O)C(c1ccccc1)N1CCC1=O (stereo not given),57%[12.7 µM],-13%,6%,11%,40µM*,29%
COc1ccccc1OCC(=O)NNc1c2ccccc2nc2ccccc12,35µM*,-10%,-9%,?,?,13%
Cc1cccc(C(=O)NC(=S)NNC(=O)c2ccccc2Cl)c1,7.9µM*,-16%,13%,-5%,-28%,41%
CCCC(=O)Nc1nc(-c2ccc(Cl)s2)cs1,15%,44%,-14%,2%,-9%,2%
COc1cccc(CNC(=O)C2CCN(Cc3cc4ccccc4n3Cc3ccc(C)cc3)CC2)c1,-35%[59 µM],38%,.,-21%,-25%,-6%
CC(=O)Nc1ccc(S(=O)(=O)N(C)c2ccccc2)cc1,-7%[59 µM],30%,12%,3%,-6%,-3%
Cc1ccc(N=C2C(=O)Nc3c(C)cccc32)cc1,14%,25%,-4%,-35%,-9%,6%
Cn1cc(S(=O)(=O)N2CCCCCC2)cc1C(=O)N1CCN(c2cccc(C(F)(F)F)c2)CC1,-28%[59 µM],8%[57 µM],.,-18%,-22%,9%
COc1cccc(N=CC=C2OC(C)(C)C(C)(C)O2)c1,35µM*,38%,.,1%,-20%,5%
CCO/C=C1/C(=O)N(c2ccc(OC)cc2)C(=O)c2ccccc21,25µM*,27%,4%,-15%,-23%,24%
CCOc1cc(CNCc2cccs2)cc(Br)c1OC,-23%,43%,12%,8%,8%,5%
O=C(O)c1cc(-c2ccc(/C=C3/SC(=S)N(Cc4ccccc4)C3=O)o2)ccc1Cl,13µM*,?,.,?,56µM*,0%
Cc1nn(S(=O)(=O)c2ccc(F)cc2)c(C)c1S(=O)(=O)N1CCOCC1,35µM*,5%,.,?,-12%,-4%
